# Shown are actives, neighbours in structure and some others; about 2.5% of the full set was active somewhere.
# MEKK3 PB1 HTS: modulators (inhibitors or enhancers) of MEK5 binding to human MEKK3 PB1 domain. binding response (% of control), % at 10 µM. 290,000 compounds, 1.4% hits. Q99759. bead-based flow cytometry, Alexa488-MEK5 binding to MEKK3; actives lie on both sides; 0 = blocked by unlabeled MEK5, 100 = vehicle. AID 1529;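 active = binding response more than 3 SD above or below the average of its plate-row segment, actives on both sides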;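 also: Alexa488 bead fluorescence after subtracting the streptavidin-only scavenger bead signal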
# MEKK2 mut-MEK5: signal of MEK5 binding to mutant human MEKK2 PB1 domain; percent response, % at 10 µM; 290,000 compounds, 0.35% hits; bead flow cytometry, Alexa488-MEK5 binding to MEKK2 mutant; in the data active = percent response above about 24%, passing the limit was not always enough
# GRK2 inh: blocks RNA aptamer binding to human GRK2 | bead flow cytometry, FAM-aptamer displacement from GRK2 | inhibition of aptamer binding, % at 10 µM | 330,000 compounds, 0.59% hits | AID 488847;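 active = inhibition of aptamer binding above 40%, roughly 3 SD of noise, on plates passing a quality check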;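 also: median bead fluorescence of bound FAM aptamer so fluorescent compounds give negative values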
# Target sequence (P25098 whole entry, looked up): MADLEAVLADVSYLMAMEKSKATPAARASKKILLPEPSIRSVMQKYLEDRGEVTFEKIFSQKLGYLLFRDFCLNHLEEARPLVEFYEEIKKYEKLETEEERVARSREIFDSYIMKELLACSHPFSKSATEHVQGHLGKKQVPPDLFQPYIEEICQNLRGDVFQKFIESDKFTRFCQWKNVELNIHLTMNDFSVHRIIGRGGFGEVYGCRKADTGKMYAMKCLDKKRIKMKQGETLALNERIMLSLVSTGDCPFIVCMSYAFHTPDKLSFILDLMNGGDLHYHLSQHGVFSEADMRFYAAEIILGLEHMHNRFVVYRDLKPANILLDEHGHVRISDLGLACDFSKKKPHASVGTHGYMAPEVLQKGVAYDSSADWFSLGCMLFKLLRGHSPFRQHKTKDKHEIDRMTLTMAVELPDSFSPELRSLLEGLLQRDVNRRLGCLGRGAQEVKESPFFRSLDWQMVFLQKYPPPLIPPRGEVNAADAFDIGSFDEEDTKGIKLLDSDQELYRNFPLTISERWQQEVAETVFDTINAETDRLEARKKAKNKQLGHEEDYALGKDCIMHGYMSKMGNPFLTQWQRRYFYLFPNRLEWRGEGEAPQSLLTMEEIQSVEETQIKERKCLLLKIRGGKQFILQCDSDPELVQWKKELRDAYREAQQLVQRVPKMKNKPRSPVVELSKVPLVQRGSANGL
# MEKK2 WT-MEK5: raises or lowers MEK5 binding to wildtype human MEKK2 PB1 domain; Q9Y2U5; bead flow cytometry, Alexa488-MEK5 binding to MEKK2 WT; actives lie on both sides; binding response (% of control), % at 10 µM; 290,000 compounds, 1.1% hits; in the data active = binding response below about 67% or above about 130%
# GRK2 inh confirm: human GRK2 inhibition confirmation, cherry pick 1 | shares compounds with GRK2 inh | bead-bound GRK2, FAM-aptamer displacement, flow cytometry | aptamer displacement, % at 10 µM | 2,000 compounds, 4% hits | AID 504451;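 active = aptamer displacement above 40%, near three times the noise of non-fluorescent compounds, on plates passing quality checks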;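 also: negative values mostly reflect intrinsic compound fluorescence rather than true enhancement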
# Aptamer quench 1: fluorescent aptamer quenching in GRK2 counter-screen dose response. Fluorescent RNA aptamer beads, flow cytometry; stronger effect = higher value. 110 tested, under 10 active. fluorescence change (kMESF span), kMESF (no concentration beside the values). shares compounds with GRK2 inh;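 active = compounds whose bead fluorescence drops by more than 37 kMESF across the dose range, marking them as dye quenchers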
# FAM quench CP1: aptamer fluorescence quenching in GRK2 counter-screen; 2,000 tested, under 10 active; shares compounds with GRK2 inh; Carboxyfluorescein RNA aptamer on beads, flow cytometry quenching; stronger effect = lower value; fluorescence response (% of DMSO), % at 10 µM;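 active = compounds that quench the bead-bound fluorescent RNA probe, cutting fluorescence to under half of the solvent control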;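 also: counterscreen run without GRK2 so only probe quenching by compound is measured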
# GRK2 confirm 2: confirmation of human GRK2 inhibitors binding RNA aptamer site | inhibition of aptamer binding, % at 10 µM | shares compounds with GRK2 inh | AID 504782 | bead-bound GRK2, FAM-aptamer displacement, flow cytometry | 360 tested, under 10 active;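 active = inhibition of aptamer binding above 40%, about triple the noise seen with nonglowing compounds, on plates passing quality control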;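 also: negative values mostly come from compounds that fluoresce themselves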
# FAM quench SP: aptamer fluorescence quenching in GRK2 counter-screen. carboxyfluorescein RNA aptamer beads, flow cytometry quenching; stronger effect = lower value. shares compounds with GRK2 inh. fluorescence response vs DMSO, % at 10 µM. 360 tested, under 10 active;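 active = response vs DMSO under 50%, meaning signal dropped by over half, treated as fluorescence quencher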;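 also: labelled aptamer on streptavidin beads without GRK2 as a quench counter-screen; 100% = bead fluorescence of DMSO wells and lower means quenching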
# An asterisk follows results filed as active; . = not tested or not shown.
SMILES,MEKK3 PB1 HTS,MEKK2 mut-MEK5,GRK2 inh,MEKK2 WT-MEK5,GRK2 inh confirm,FAM quench CP1,others
Cc1ccc(C)c(N2CCN(CCCNC(=O)Cn3cccc3C(=O)c3ccccc3C)CC2)c1,98,-2,0,130,.,.,
CCCN(CC(=O)Nc1ccccc1C)C(=O)C1CC(=O)N(c2cccc(C)c2C)C1 (stereo not drawn),.,.,4,.,1,98,
CC(=O)n1cc([C@H]2C=C(C(=O)O)O[C@@H](OCCCCO)C2)c2ccccc21,93,14,0,111,.,.,
CC(C)n1c(N)c(C#N)c2ccc([N+](=O)[O-])cc2c1=O,89,-11,4,97,.,.,
COc1ccc([C@H]2CC(=O)C=C(c3cc(C(F)(F)F)cc(C(F)(F)F)c3)C2)cc1,.,.,0,.,.,.,
CCC(=O)N1c2ccc(S(=O)(=O)CCC(=O)NCc3cccs3)cc2CC1C (stereo not drawn),99,4,0,108,.,.,GRK2 confirm 2=-9;FAM quench SP=101
Cc1cc(=O)oc(C)c1C(=O)NCC1COc2ccccc2O1 (stereo not drawn),103,8,8,102,.,.,
O=S(=O)(NC(=S)NC1CCCCC1)c1cccs1,98,1,0,99,.,.,
COc1ccc(-c2csc(Nc3ccc(S(N)(=O)=O)cc3)n2)cc1,103,0,44*,100,.,.,GRK2 confirm 2=-11;FAM quench SP=100
O=C(O)c1cccc(-n2cccc2/C=N/O)c1,97,-9,54*,99,34,99,GRK2 confirm 2=26;FAM quench SP=100
O=C(COC(=O)c1ccccc1Nc1ccccc1)c1ccccc1,100,3,0,100,.,.,
Cc1ccc(C(=O)O)cc1N1CCCC1=O,105,0,61*,103,0,96,
Cc1ccc(C2(c3noc(CN4C[C@@H](C)O[C@@H](C)C4)n3)CCCC2)cc1,98,9,2,95,.,.,
Cc1nnc(SCC(=O)O)o1,96,-2,1,92,.,.,
NC(=O)C1CCN(CC(=O)Nc2cccnc2Cl)CC1,100,-1,42*,98,-4,135,
CCCNC(=O)NC(=O)CSc1nnc(-c2ccncc2)n1CC,107,4,61*,108,-2,100,
O=C(C1CCCN(Cc2cccnc2)C1)N1CCCCC1 (stereo not drawn),109,12,0,115,.,.,
CCC1Oc2ccc(C)cc2N(CC(=O)NCc2ccccc2OC)C1=O (stereo not drawn),105,7,1,104,.,.,
N=C(N)SCP(=O)(c1ccccc1)c1ccccc1,91,-19,6,94,.,.,
Cc1ccc(-c2nn(Cc3ccccc3)cc2/C=C/C(=O)O)cc1C,109,7,0,106,.,.,
COc1ccc(NC(=O)COc2ccc(C)cc2)c([N+](=O)[O-])c1,91,-8,0,95,.,.,
O=C(CCN1C(=O)C2CC=CCC2C1=O)Nc1cccc(S(=O)(=O)N2CCCCC2)c1 (stereo not drawn),.,.,1,.,-8,108,
O=C(c1ccc(F)cc1)N1CCOCC1,96,-1,50*,101,0,101,
COc1ccc(CN(C)C(=O)c2cccc(S(=O)(=O)N3CCCc4ccccc43)c2)c(OC)c1OC,.,.,.,.,-32,99,
CC(C)c1nc(N2CCN(C(=O)c3ccccc3)CC2)c(C#N)c2c1COC(C)(C)C2,106,2,2,106,.,.,
SMILES,MEKK3 PB1 HTS,MEKK2 mut-MEK5,GRK2 inh,MEKK2 WT-MEK5,GRK2 inh confirm,FAM quench CP1,others
OC(COC(c1ccccc1)c1ccccc1)CN1CCc2ccccc2C1 (stereo not drawn),103,6,0,102,.,.,
O=C(CSc1ncccn1)Nc1ccc(Cl)c(S(=O)(=O)N2CCOCC2)c1,.,.,0,.,.,.,
O=C(NCc1ccc2c(c1)OCO2)c1ccc(CS(=O)Cc2cccc(Cl)c2)o1 (stereo not drawn),93,0,0,96,.,.,
CC(C)Oc1ccc(CNCC2(O)CCOC(C)(C)C2)cc1 (stereo not drawn),101,-3,57*,99,-2,101,
CCCC(=O)NC1=C(C#N)C2(CCCC2)Cc2ccccc21,97,-1,58*,99,0,94,
COc1cccc(OC)c1C(=O)Nc1ccc(N2CCCC2)cc1,89,4,100*,94,3,93,
CCOc1ccc2nc(N(CCCN(C)C)C(=O)c3ccc(S(=O)(=O)N4CCCC4)cc3)sc2c1,106,16,0,124,.,.,
COc1cccc(C2C(C#N)=C(N)OC3=C2C(=O)CC(c2ccco2)C3)c1OCc1ccc(F)cc1 (stereo not drawn),105,1,3,103,.,.,
COC(=O)c1ccc(Oc2nc(N3CCCCC3)nc(N3CCOCC3)n2)cc1,104,5,1,104,.,.,
CCOc1ccc(NC(=O)CCc2nnc3ccc(N4CCC(C)CC4)nn23)cc1,99,4,1,98,.,.,
O=C1C=C(O)c2cccc3cccc1c23,103,7,100*,107,2,98,
COc1cc(OC)c2c(-c3ccccc3)cc(=O)oc2c1C(CC(=O)N1CCOCC1)c1ccc(N(C)C)cc1 (stereo not drawn),102,1,7,99,.,.,
CC1(C)NC(=O)N(CCCCOc2ccc(Cl)cc2)C1=O,103,6,70*,99,-3,97,
COc1ccc(C2N(c3ccc(Cl)cc3)N=C(C(C)=O)N(C)N2C(C)=O)cc1 (stereo not drawn),103,-3,1,98,.,.,
Cc1ccccc1NC(=S)NNc1ncc(C(F)(F)F)cc1Cl,106,3,0,109,.,.,
COC(=O)c1cc2c(ccn2-c2ccc(F)cc2)n1C(C)C,98,-5,67*,92,1,96,
OC(c1cc(C(F)(F)F)nc2c(C(F)(F)F)cccc12)C1CCCCN1 (stereo not drawn),.,.,0,.,.,.,
FC(F)(F)c1ccc(N2CCN(c3ncnc4c3nnn4Cc3ccccc3Cl)CC2)cc1,109,4,2,105,.,.,
COc1cc(NC(C(=O)Nc2cccc(C(C)=O)c2)c2ccccc2)cc(OC)c1OC (stereo not drawn),104,2,76*,106,.,.,GRK2 confirm 2=13;FAM quench SP=105
